This is a sample that favours compounds with a hit; in the whole collection about 1.6% have one here.
KCNQ2 block: rat KCNQ2 potassium channel inhibitors, primary screen, cell-based, CHO-K1, FluxOR thallium flux, B-score. Potassium voltage-gated channel subfamily KQT member 2 (Rattus norvegicus), O88943. 20 min; active compounds read low. B-score at 10 µM. hit rate 1.1% among 310,000. AID 2156, 2009;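 active = fluorescence ratio B-score at most minus 3 library SDs, with starting brightness B-score within 2 library SDs, cut at about -5.5 in these data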
KCNQ2 enhance: potentiators of rat KCNQ2 potassium channel; Potassium voltage-gated channel subfamily KQT member 2 (Rattus norvegicus), O88943; CHO-K1 KCNQ2, FluxOR thallium flux fluorescence; active compounds read high; B-score at 10 µM; hit rate 0.54% among 310,000; AID 2239, 2010;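 active = fluorescence ratio B-score at least 3 SD of library B-scores, with initial fluorescence B-score within 3 of them, cut at about 5.3 in these data; same plate scores as AID 2156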;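 note: B-score of peak minus minimum over baseline fluorescence ratio after K+ and Tl+ stimulus; positive B-score means potentiation of KCNQ2 with more thallium influx and brighter signal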
KCNQ2 inh conf: rat KCNQ2 potassium channel inhibitors, confirmation, cell-based, thallium flux | shares compounds with KCNQ2 block | KCNQ2-expressing cells, inhibition; active compounds read low | activity change, negative = inhibition, % at 10 µM | hit rate 57% among 1,000 | AID 493025, 2011;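 note: 0% = vehicle wells and values are ratio percent relative to vehicle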
KCNQ1 spec: human KCNQ1 channel inhibition, counter-screen for KCNQ2 inhibitor project, cell-based, FluxOR thallium flux; shares compounds with KCNQ2 block; KCNQ1-expressing cells, FluxOR thallium flux fluorescence; active compounds read low; activity change, negative = inhibition, % at 10 µM; hit rate 15% among 1,000;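 active = activity change at least 3 SD of negative controls below their mean in both duplicate wells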;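 note: CHO cells stably transfected with KCNQ1 and depolarized by potassium stimulus; peak minus minimum fluorescence over baseline after thallium addition; 0% = vehicle negative control and -100% = blank without thallium stimulus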
Target sequence (P51787 whole entry, looked up): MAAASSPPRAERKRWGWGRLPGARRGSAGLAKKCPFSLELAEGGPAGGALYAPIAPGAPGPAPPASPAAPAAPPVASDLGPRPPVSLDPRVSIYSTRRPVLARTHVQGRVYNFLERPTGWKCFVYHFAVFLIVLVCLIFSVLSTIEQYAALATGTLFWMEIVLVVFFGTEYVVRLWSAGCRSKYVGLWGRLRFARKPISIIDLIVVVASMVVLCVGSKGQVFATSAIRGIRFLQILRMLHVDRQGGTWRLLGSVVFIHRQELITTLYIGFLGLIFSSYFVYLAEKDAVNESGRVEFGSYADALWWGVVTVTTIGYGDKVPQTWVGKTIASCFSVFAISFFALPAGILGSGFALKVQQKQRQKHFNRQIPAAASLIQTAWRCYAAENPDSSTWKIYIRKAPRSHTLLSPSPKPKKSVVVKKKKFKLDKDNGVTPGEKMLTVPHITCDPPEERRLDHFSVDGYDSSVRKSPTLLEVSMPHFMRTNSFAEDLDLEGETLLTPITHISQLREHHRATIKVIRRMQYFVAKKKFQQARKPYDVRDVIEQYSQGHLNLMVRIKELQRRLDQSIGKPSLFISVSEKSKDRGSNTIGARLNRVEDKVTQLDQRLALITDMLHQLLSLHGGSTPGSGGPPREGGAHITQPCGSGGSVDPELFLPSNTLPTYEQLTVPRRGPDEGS
CHO Tl ctr: thallium flux change in parental CHO cells, counter-screen for KCNQ2 inhibitor project | active compounds read low | AID 493029, 2011 | activity change, % at 10 µM | hit rate 14% among 1,000 | shares compounds with KCNQ2 block;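 note: 0% = vehicle negative controls with stimulus buffer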
KCNQ2 patch conf: rat KCNQ2 channel inhibitors, confirmation, cell-based, automated patch clamp, single concentration. shares compounds with KCNQ2 block. KCNQ2-expressing cells, automated patch clamp current. calls only at 10 µM. hit rate 49% among 550. AID 588531, 2011
Starred values were filed as active, the others as inactive; i = inactive; x = not tested or not shown; + = active, no number. Unless noted, the rule behind the calls is not given here.

SMILES	KCNQ2 block	KCNQ2 enhance	KCNQ2 inh conf	KCNQ1 spec	CHO Tl ctr	others
Cc1ccc(C(c2nnnn2C2CCCCC2)N(C)C2CCCCC2)cc1 (configuration not stated)	-8.3*	-8.3	i	i	i
CC(C)c1nc2sc3c(=O)[nH]c(=S)[nH]c3c2c2c1CCC2	i	4.5	x	x	x
COc1ccccc1NC(=O)c1cc(C)nc2ccccc12	i	x	x	x	x
CCOC(=O)c1ccc(NC(=S)N2CCN(CCO)CC2)cc1	i	x	x	x	x
CC(=O)N/C(=N/c1nc(C)cc(C)n1)Nc1cccc(C)c1C	i	0.62	x	x	x
CCOCCCn1c(C)nc2c(c1=O)c1nc3ccccc3nc1n2-c1ccc(C)cc1	i	x	x	x	x
CCOc1ccc(-c2nc(CSCC(=O)NC3CCCc4ccccc43)c(C)o2)cc1 (configuration not stated)	-8.8*	-8.8	-40%*	-37%*	-36%*	KCNQ2 patch conf=+
CCN(CC)C(=O)c1cc2c(=O)c3cc(F)ccc3oc2nc1C	-9.6*	-9.6	-23%*	i	i	KCNQ2 patch conf=+
CCOC(=O)c1ccc2c(c1)nc(COc1ccc3ccccc3c1)n2CC	-9.1*	-9.1	i	i	i
COC(=O)c1c(NS(C)(=O)=O)sc2c1CCCC2	i	0.04	x	x	x
O=C(CSc1nnc(CNC(=O)c2cccs2)o1)Nc1ccc(Br)cc1	i	1.1	x	x	x
COc1cc2c(cc1Cl)/C(=C\CCN(C)C)c1ccccc1S2	i	x	x	x	x
CCN(CC)C(=O)c1c2c(nc3ccccc13)-c1ccccc1CC2	-8.8*	-8.8	i	i	i
CC1Oc2ccccc2N(CC(=O)N(Cc2ccccc2)Cc2ccccn2)C1=O (configuration not stated)	-7.2*	-7.2	-16%*	i	i	KCNQ2 patch conf=+
CSc1nc(N)n2nc(-c3ccc(Cl)cc3)cc2n1	i	0.46	x	x	x
COc1ccccc1C(=O)Nc1ccncc1	i	x	x	x	x
O=C(NNC(=O)c1cc(-c2ccncc2)nc2ccccc12)c1ccccc1O	i	0.94	x	x	x
CCC(CC)C(=O)N(CCc1ccc(OC)cc1)Cc1nc2ccccc2c(=O)[nH]1	-9.5*	-9.5	-30%*	i	i	KCNQ2 patch conf=+
O=S(=O)(O)c1cccc2cccc(Nc3ccccc3)c12	i	x	x	x	x
O=C(CCN1CCOCC1)c1ccc2c(c1)OCCO2	-7.4*	-7.4	i	i	i
Cc1ccc2c(C)c(C(=O)N3CCN(c4ncccn4)CC3)oc2c1C	-8.6*	-8.6	-29%*	i	i	KCNQ2 patch conf=+
O=S(=O)(Nc1ccc(Cl)cn1)c1cccs1	i	2.2	x	x	x
COCC(C)NC(C(=O)Nc1ccc(C)c(Cl)c1)c1ccccc1 (configuration not stated)	-6.8*	-6.8	i	i	i
COc1ccc(C(=O)Nn2c(C)nc3ccccc3c2=O)cc1[N+](=O)[O-]	i	x	x	x	x
O=C(O)c1ccc(Cl)c(S(=O)(=O)Nc2ccccc2Cc2ccccc2)c1	i	x	x	x	x
SMILES	KCNQ2 block	KCNQ2 enhance	KCNQ2 inh conf	KCNQ1 spec	CHO Tl ctr	others
CCOC(=O)C(Sc1cc(-c2ccccc2)nc2ncnn12)C(C)=O (configuration not stated)	i	x	x	x	x
COc1cccc(-c2cc(C(=O)Nc3cccnc3)c3ccccc3n2)c1	i	x	x	x	x
CCCC(=O)Nc1ccc(Cl)c(NC(=O)c2cccc(OC)c2)c1	i	x	x	x	x
CCCCCNC(=O)c1ccc2c(=O)n(CC3CCCO3)c(=S)[nH]c2c1 (configuration not stated)	i	0.82	x	x	x
CC(=O)c1cn(S(=O)(=O)c2ccccc2)c2ccccc12	i	0.82	x	x	x
Cc1[nH]n(-c2ccccc2)c(=O)c1N=Nc1ccccc1O	i	1.5	x	x	x
O=C(c1cnn2c(-c3ccccc3)cc(-c3ccccc3)nc12)N1CCN(Cc2ccccc2)CC1	-8.9*	-8.9	-28%*	i	i	KCNQ2 patch conf=i
Cc1ccc(N=C2CCCCCN2C)c(C#N)c1	i	x	x	x	x
O=C(c1ccoc1)N1CCCC(N2CCN(c3cccc(Cl)c3)CC2)C1 (configuration not stated)	i	x	x	x	x
OCCNCCNCc1ccccc1OCc1ccccc1	i	x	x	x	x
O=C(Nc1cccc2ccccc12)c1nn(C23CC4CC(CC(C4)C2)C3)cc1[N+](=O)[O-]	-9.1*	-9.1	-29%*	i	i	KCNQ2 patch conf=+
CCn1c(COc2ccc(OC)cc2)nc2ccccc21	i	x	x	x	x
CN(C)CCn1c(=N)n(CC(O)c2ccc(Cl)c(Cl)c2)c2ccccc21 (configuration not stated)	i	1.2	x	x	x
COc1ccc(CC(=O)Nc2ccc3c(c2)CCC3)cc1	i	1.7	x	x	x
CC(C)(C)c1ccc(C(=O)Nc2nnc(C3=COCCO3)o2)cc1	i	3.6	x	x	x
CCCCCc1cc(O)c2c(C)cc(=O)oc2c1	i	0.22	x	x	x
COc1ccc(C)cc1NC(=O)C(Sc1nnnn1C)c1ccccc1 (configuration not stated)	i	x	x	x	x
Clc1ccc(/C=N/NC(=Nc2ccccc2)c2ccccn2)c(Cl)c1	-8.2*	-8.2	-28%*	i	i	KCNQ2 patch conf=+
CCOC(=O)c1cnc(-n2nc(C)cc2C)nc1NC1CCCCC1	-8.9*	-8.9	-33%*	i	i	KCNQ2 patch conf=+
COc1ccc(CCNC(=O)c2cc(-c3ccco3)nc3ccccc23)cc1	-8.2*	-8.2	-27%*	i	i	KCNQ2 patch conf=+
CCOc1ccc(N(CC(=O)N2CC=C(c3ccccc3)CC2)S(=O)(=O)c2c(C)noc2C)cc1	-8.6*	-8.6	i	i	i
Cc1cccnc1NC(=O)c1nn(C)c2c1CS(=O)(=O)c1ccccc1-2	i	0.02	x	x	x
CCOC(=O)C1CCN(Cc2ccccn2)CC1	i	x	x	x	x
Cc1ccc(O)c(NC(=O)c2cc(C)no2)c1	i	x	x	x	x
COc1ccc(N2CCN(Cc3cc4c(cc3O)CCC4)CC2)cc1	i	0.46	x	x	x
SMILES	KCNQ2 block	KCNQ2 enhance	KCNQ2 inh conf	KCNQ1 spec	CHO Tl ctr	others
COc1cc(CNCCO)cc(Cl)c1OCc1ccc(Cl)cc1Cl	-9.8*	-9.8	-41%*	-31%*	-31%*	KCNQ2 patch conf=i
COCCn1c(SCc2nnc(-c3ccccc3)o2)nc2sc3c(c2c1=O)CCC3	-6.6*	-6.6	x	x	x
CCC1CCCCN1S(=O)(=O)c1ccc(NC(=O)C2CCCO2)cc1 (configuration not stated)	i	0.05	x	x	x
CCc1ccc(Nc2cc(C)nc3ncnn23)cc1	i	1.4	x	x	x
CN(C(=O)COc1ccc(Cl)cc1Br)C1CCCCC1	-7.8*	-7.8	-30%*	i	i	KCNQ2 patch conf=+
Cc1cc(Cl)ccc1OCC(=O)NCCOc1nc(N2CCCCC2)nc(N2CCOCC2)n1	i	x	x	x	x

Screens as filed in PubChem.
